How the values were obtained:
Test in all cases: PBM binding z-score (relative to random genomic background probes); higher = stronger binding; sequences stand for … in GC…GCGATTGACAGCGTAGAATGAAGG
[1] = test system: PPARg:RXRa DBDmut IVT, anti-RXR (DBD mutation: RXRa K156A/R161A, NR concentration 270 nM, RXRa partner concentration 90 nM)
Outline: (§1)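 For binding z-scores, the reference was random background probes on custom Agilent 4×180K protein-binding microarrays. These arrays were incubated 1 h with ligand-free nuclear receptor dimers in PBS pH 7.4, 2% milk, 0.02% Triton X-100, 1 mM DTT, 0.2 mg/mL BSA and 0.4 mg/ml salmon testes DNA. Fluorescence was scanned after antibody detection of each partner (one per run) and regression-normalized.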

[2] = test system: PPARg:RXRa IVT, anti-PPARg (NR concentration 270 nM, RXRa partner concentration 90 nM)
Outline: as §1

[3] = test system: PPARg DBDmut:RXRa IVT, anti-PPARg (DBD mutation: PPARg1 K132A/R137A, NR concentration 270 nM, RXRa partner concentration 90 nM)
Outline: as §1

[4] = test system: PPARg DBDmut IVT, anti-PPARg (DBD mutation: PPARg1 K132A/R137A, NR concentration 270 nM)
Outline: as §1

[5] = test system: PPARg homodimer (NR concentration 180 nM)
Outline: as §1

[6] = test system: PXR:RXRa (NR concentration 270 nM, RXRa partner concentration 90 nM)
Outline: as §1

[7] = test system: PXR homodimer (NR concentration 270 nM)
Outline: as §1

[8] = test system: RARa:RXR (NR concentration 270 nM, RXRa partner concentration 90 nM)
Outline: as §1

[9] = test system: RARa homodimer (NR concentration 270 nM)
Outline: as §1

[10] = test system: RARb:RXRa (NR concentration 270 nM, RXRa partner concentration 90 nM)
Outline: as §1

[11] = test system: RARb homodimer (NR concentration 270 nM)
Outline: as §1

[12] = test system: RARg:RXRa (NR concentration 270 nM, RXRa partner concentration 90 nM)
Outline: as §1

[13] = test system: RARg homodimer (NR concentration 270 nM)
Outline: as §1

[14] = test system: RXRa DBDmut IVT, anti-RXR (DBD mutation: RXRa K156A/R161A, NR concentration 90 nM)
Outline: as §1

[15] = test system: RXRa homodimer (NR concentration 180 nM)
Outline: as §1

[16] = test system: THRa:RXRa (NR concentration 90 nM, RXRa partner concentration 90 nM)
Outline: as §1

[17] = test system: THRa homodimer (NR concentration 90 nM)
Outline: as §1

[18] = test system: VDR homodimer (NR concentration 270 nM)
Outline: as §1

Sequence	PBM binding z-score [1]	PBM binding z-score [2]	PBM binding z-score [3]	PBM binding z-score [4]	PBM binding z-score [5]	PBM binding z-score [6]	PBM binding z-score [7]	PBM binding z-score [8]	PBM binding z-score [9]	PBM binding z-score [10]	PBM binding z-score [11]	PBM binding z-score [12]	PBM binding z-score [13]	PBM binding z-score [14]	PBM binding z-score [15]	PBM binding z-score [16]	PBM binding z-score [17]	PBM binding z-score [18]
AGAGTGAGGTTATTAAGATCAGGGAATTGCGGTC	0.817	0.889	0.661	0.468	2.05	1.43	1.67	1.5	1.44	1.7	1.42	1.12	0.991	1.56	1.82	2.12	1.33	1.97
CCTACTGGGCCAACGTCATTGATCAGTCAAAGCA	3.87	4	-0.653	-0.52	0.534	-0.583	-0.509	0.0251	-0.369	-0.00134	0.446	-0.195	-0.0642	-0.651	-0.328	-0.204	-0.526	-0.545
GAGACTGGGGCATCAGCAGGTTACCATAACTTAA	4.76	4.68	0.663	0.792	0.579	0.391	0.295	0.706	-0.0469	1.09	1.46	0.941	0.703	0.142	0.509	1.3	0.361	-0.0346
TCTAGTTGGTAACGGAGGTCACACACGACGGGTA	1.63	2.76	0.969	0.885	2.11	3.99	1.46	4.04	1.83	3.27	4.04	3.79	3.14	0.917	4.14	3.54	2.41	2.47
TAGCCTAGGTCATGCGGGCCATTATAGTGTCGGC	2.07	2.84	0.0501	-0.158	0.864	1.97	0.0749	2.7	-0.379	3.69	3.04	4.02	4.28	1.05	3.23	3.16	1.17	1.49
TTACCAAGGTGAAAGGTCGTTAATGCACGCCTTG	2.25	4.95	-0.238	0.567	1.27	3.35	0.236	4.98	0.00553	2.78	2.23	3.93	2.08	0.25	5.05	3.23	0.834	0.976
CCTTACGGGTCACTCCACGTTATAGCATCGGAGT	2.55	3.09	0.675	0.232	2.03	2.39	0.155	3.01	0.911	3.44	2.58	4.04	4.01	1.41	4.01	1.88	0.13	1.23
CCGACTGGGGCAAAGGTTACCGTACTCAGTACGA	4.82	5.85	0.024	-0.75	1.93	2.04	-0.837	3.75	-0.437	2.39	2.03	3.44	1.64	-0.356	3.45	1.7	-0.542	-0.111
GCTCGGAGGACAAGGTCAGAGGTTTGTCCGTAGA	-0.0469	1.09	-1.25	-0.886	0.801	1.78	-0.0547	2.19	-0.638	3.47	3.27	3.12	3.27	0.666	2.53	3.07	1.42	1.2
CCTACTGGGCCATCAGGTCAATGATATCAACGTT	4.61	5.43	0.416	0.266	1.14	1.16	0.0872	1.6	-0.0644	2.19	2.67	2.1	2.2	-0.0866	1.31	3.17	2.24	0.718
CCGACTGCGGCAAGGTTACCATAACGCACAGCCA	-0.209	-0.134	-0.21	-0.256	0.4	0.562	0.00644	0.946	0.0538	0.845	1	0.707	0.42	0.215	1.07	1.4	0.537	0.321
AGAACGTGGGCACGCTGAGTTGATAGCAGAGTAG	-0.231	-0.143	0.109	-0.419	-0.518	-0.542	-0.719	-0.528	-0.906	-0.0707	-0.561	-0.224	-0.0604	-0.279	-0.0635	-0.485	-0.747	-0.131
CGAACTAGGTCATCCAGGACAGTGGATACATTGA	7.91	7.98	1.6	0.738	2.41	1.89	1.23	2.52	1.24	4.03	3.05	4.08	4.8	2.01	2.9	3.74	1.96	2.06
ATCTCTAGGTAACAATTTCAGTGAAAGAGAGGAC	3.38	2.8	1.3	1.6	0.669	0.204	0.98	0.221	1.81	0.518	0.316	0.547	0.814	0.235	0.51	1.06	0.784	0.542
CCTACTGTGCCACGAAAGGTCATTGATTCAGTGA	5.18	4.39	0.906	0.678	3.62	5.32	1.94	5.05	1.63	3.96	4.67	4.41	3.73	1.43	4.76	3.46	1.67	2.34
GCTATTAGTTGAAAGGGCAACTGAATGATTCTCG	0.54	1.04	0.18	0.595	1.34	0.933	0.252	1.68	0.584	2.1	1.9	1.45	1.31	0.912	1.25	0.832	-0.217	0.256

Sequence	PBM binding z-score [1]	PBM binding z-score [2]	PBM binding z-score [3]	PBM binding z-score [4]	PBM binding z-score [5]	PBM binding z-score [6]	PBM binding z-score [7]	PBM binding z-score [8]	PBM binding z-score [9]	PBM binding z-score [10]	PBM binding z-score [11]	PBM binding z-score [12]	PBM binding z-score [13]	PBM binding z-score [14]	PBM binding z-score [15]	PBM binding z-score [16]	PBM binding z-score [17]	PBM binding z-score [18]
CCTGCTAGGTCATGGTAAGCTAATCTACAGTATG	4.44	3.92	0.752	0.561	1.24	1.15	-0.26	2.32	-0.305	3.87	2.79	3.8	4.48	1.84	2.62	2.98	1.22	-0.214
CCTAGCCGGCCAGGGTCACTCAAGCATTTCGCTT	-0.601	0.147	-1.32	-1.69	0.756	2.84	-0.583	3.45	-0.658	2.56	2.68	3.09	2.37	0.0811	3.47	2.91	1.08	1.38
CAGTCTAGGTCAGGGCCAGTATAGGAGGAACGTT	5.44	4.91	0.454	-0.134	1.53	0.376	0.305	1.2	0.439	3.48	2.84	3.02	3.96	0.701	1.55	2.42	1.52	0.322
CAAACTAGGTCCAAGGTCAAAGTCGAGCCAACCA	2.64	4.91	0.406	0.226	1.83	3.7	1.57	3.71	1.6	3.51	3.79	3.98	3.24	2.47	4.04	3.64	2.62	3.42
ACTCGGAGTACAAAGGTCAGAGCTACGCCAGTGA	0.771	3.83	-0.013	0.136	3.32	4.1	0.393	4.96	2.36	4.39	4.27	5.22	4.7	2.11	5.37	2.64	-0.258	1.63
ATATGTAGGTTATCGGGTCATGCAGTTTGCGCAT	7.6	7.68	2.17	1.66	2.79	3.47	2.99	4.11	1.09	2.55	3.1	3.43	2.66	0.921	3.76	3.54	3.02	3
CCTACCGGGCCAAAGGTCATTGATTCCAATGCTC	0.996	4.7	-0.596	-1.68	3.08	5.32	1.52	6.45	0.836	4.35	4.57	5.86	4.58	0.593	6.64	3.68	1.12	2.38
CGTCCAAGGTCTTAGGAGGTCAGTGAAGACAGAT	0.587	1.31	-0.3	-0.454	1.17	3.07	0.796	2.15	-0.152	2.46	3.12	2.51	2.68	0.709	2.01	4.13	1.15	1.33
CGAACTAGGTCAAGGACAGTGACTCTCCGCACGC	8.38	8.3	1.83	0.467	1.66	1.37	-0.264	2.54	0.541	3.95	3.26	3.85	4.74	1.45	2.69	3.31	2.26	0.341
GTACCAAGGTGAATACGTCGTTGATGAGTAGGCG	1.17	1.59	-0.251	-0.137	-0.116	-0.261	-0.456	0.186	0.0524	1.03	0.139	0.764	0.692	-0.417	0.56	1.19	0.199	-0.342
CCGACTGGGGCATATGGTTACCATAAGCCAGCCC	1.89	2.21	-0.616	-1.62	-0.697	-0.746	-0.567	-0.363	-0.355	0.172	-0.243	-0.00585	0.046	-0.59	0.109	-1.07	-0.688	-0.752
CTCGAAAGGTCCGTTGAGGTGAGTATACGGATAA	-0.499	0.457	0.113	-0.18	-0.594	0.156	-0.14	0.322	-0.439	1.12	0.529	0.513	0.708	0.119	0.313	4.14	0.988	0.885
TCGAGTAGGTGACCAATGGGGCATTCAGCTTTCT	4.22	3.6	-0.451	-1.19	-0.701	-0.233	-1.05	-0.0879	-1.72	0.567	0.62	0.353	0.0885	-0.0137	0.185	-0.147	-0.979	-0.776
CTTACTGGGCCACGAAAGGTCATTGATTCAGTGA	7.15	7.26	1.25	0.41	3.04	5.88	2.14	5.98	0.212	4.38	4.85	5.14	4.77	1.19	5.84	4.12	1.15	1.78
TCGAGTAGGTAAGTCGGGGCATTCAGCCAACATA	1.34	0.805	-1.3	-0.763	-0.452	-0.238	-0.436	-0.22	-0.413	-0.182	-0.0679	-0.527	-0.571	0.129	-0.331	0.543	-0.297	-0.05

Source: the supplement of paper PMC6555819
